# Source: the supplement of paper PMC11006884
# Of roughly 6,500 targets only a part is listed; those with a hit were picked by preference. About 2% of all pairs of compound and target were hits.
# Compound: COC(=O)C#Cc1ccccc1 [methyl 3-phenylpropiolate]
# Test: log2 ratio of iodoacetamide-alkyne labeling of the cysteine site, DMSO over compound (competition); higher = stronger covalent engagement of the cysteine by the compound, active = 1 or more
# Conditions: 500 µM; treatment time 1 h; system: HEK293T cell lysate
# In short: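 HEK293T lysate (2 mg/mL) was incubated with electrophile (500 µM) or vehicle for 1 h at ambient temperature and then with iodoacetamide alkyne for 1 h. Labelled proteins were clicked to sCIP-TMT reagents, pooled, digested, enriched on streptavidin and measured by Orbitrap Eclipse LC-MS/MS with FAIMS, with FragPipe quantification. The per-cysteine log2 competition ratio is mean control-channel reporter intensity over mean compound-channel reporter intensity. Across three replicates with duplicate channels, cysteines quantified in only one replicate were excluded.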
# UniProt P62633, sequence (P62633 whole entry, looked up): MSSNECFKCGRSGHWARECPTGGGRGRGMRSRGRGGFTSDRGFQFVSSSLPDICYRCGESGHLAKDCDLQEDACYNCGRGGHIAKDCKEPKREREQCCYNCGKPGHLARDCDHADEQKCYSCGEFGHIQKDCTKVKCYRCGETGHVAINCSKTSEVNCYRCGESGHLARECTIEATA
# UniProt Q15181, sequence (Q15181 whole entry, looked up): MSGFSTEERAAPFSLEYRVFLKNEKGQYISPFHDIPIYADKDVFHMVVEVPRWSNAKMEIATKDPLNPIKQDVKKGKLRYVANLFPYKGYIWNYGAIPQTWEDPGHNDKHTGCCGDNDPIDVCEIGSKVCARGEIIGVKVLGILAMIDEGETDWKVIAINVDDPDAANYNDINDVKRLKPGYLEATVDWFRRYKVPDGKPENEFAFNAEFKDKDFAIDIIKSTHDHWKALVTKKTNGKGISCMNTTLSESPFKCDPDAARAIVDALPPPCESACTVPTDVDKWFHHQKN
# UniProt Q15032, sequence (Q15032 whole entry, one chain of several): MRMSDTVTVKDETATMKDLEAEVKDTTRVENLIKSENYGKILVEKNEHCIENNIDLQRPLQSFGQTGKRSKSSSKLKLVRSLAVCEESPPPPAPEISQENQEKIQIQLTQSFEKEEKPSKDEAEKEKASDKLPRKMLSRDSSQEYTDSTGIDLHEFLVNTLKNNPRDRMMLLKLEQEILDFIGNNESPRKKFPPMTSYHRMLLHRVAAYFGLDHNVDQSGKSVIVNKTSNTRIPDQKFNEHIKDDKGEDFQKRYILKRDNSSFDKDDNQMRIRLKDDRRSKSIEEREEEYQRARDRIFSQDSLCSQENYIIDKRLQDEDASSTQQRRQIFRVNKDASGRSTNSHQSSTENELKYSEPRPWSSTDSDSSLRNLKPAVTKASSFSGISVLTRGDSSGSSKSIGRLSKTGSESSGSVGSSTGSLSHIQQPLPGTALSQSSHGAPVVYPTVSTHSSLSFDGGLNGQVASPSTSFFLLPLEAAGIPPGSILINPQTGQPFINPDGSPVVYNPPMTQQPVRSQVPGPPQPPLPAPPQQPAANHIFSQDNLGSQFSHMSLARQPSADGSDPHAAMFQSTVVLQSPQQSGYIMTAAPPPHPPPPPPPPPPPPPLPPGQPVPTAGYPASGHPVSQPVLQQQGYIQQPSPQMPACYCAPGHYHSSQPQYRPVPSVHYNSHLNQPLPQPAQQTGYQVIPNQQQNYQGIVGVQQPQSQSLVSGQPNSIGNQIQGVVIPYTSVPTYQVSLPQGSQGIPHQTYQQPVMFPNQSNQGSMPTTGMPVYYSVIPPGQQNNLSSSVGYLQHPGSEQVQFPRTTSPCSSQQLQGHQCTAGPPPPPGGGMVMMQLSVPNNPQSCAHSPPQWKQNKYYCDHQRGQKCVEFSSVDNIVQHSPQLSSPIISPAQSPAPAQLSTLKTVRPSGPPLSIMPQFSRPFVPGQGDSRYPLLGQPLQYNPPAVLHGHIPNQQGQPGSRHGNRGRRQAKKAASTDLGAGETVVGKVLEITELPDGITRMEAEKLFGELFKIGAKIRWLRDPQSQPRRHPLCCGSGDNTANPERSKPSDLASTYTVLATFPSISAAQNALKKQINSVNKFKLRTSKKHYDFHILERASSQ
# UniProt P53384, sequence (P53384 whole entry, looked up): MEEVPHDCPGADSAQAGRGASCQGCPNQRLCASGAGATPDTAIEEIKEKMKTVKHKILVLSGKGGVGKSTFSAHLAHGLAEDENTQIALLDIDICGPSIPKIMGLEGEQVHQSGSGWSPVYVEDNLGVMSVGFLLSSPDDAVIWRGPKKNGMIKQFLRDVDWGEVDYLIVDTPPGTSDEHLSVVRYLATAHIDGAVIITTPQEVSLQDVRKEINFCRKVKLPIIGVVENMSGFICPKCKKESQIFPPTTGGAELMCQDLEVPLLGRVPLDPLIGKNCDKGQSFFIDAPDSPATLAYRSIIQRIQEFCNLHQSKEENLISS
# UniProt Q14781, sequence (Q14781 whole entry, looked up): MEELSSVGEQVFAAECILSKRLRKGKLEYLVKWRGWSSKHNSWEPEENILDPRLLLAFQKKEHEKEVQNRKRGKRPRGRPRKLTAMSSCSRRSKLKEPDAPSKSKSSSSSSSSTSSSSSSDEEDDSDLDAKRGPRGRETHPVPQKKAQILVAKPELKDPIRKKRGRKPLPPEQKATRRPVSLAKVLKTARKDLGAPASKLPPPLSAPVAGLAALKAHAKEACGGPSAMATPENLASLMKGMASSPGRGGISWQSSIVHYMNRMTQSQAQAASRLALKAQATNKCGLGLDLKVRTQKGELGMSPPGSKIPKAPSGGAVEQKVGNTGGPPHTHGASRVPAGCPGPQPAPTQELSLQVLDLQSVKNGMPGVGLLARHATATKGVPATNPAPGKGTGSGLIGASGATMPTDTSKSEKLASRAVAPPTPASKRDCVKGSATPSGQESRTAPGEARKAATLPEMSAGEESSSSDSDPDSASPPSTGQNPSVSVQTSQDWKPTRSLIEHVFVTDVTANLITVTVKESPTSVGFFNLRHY
# UniProt Q15024, sequence (Q15024 whole entry): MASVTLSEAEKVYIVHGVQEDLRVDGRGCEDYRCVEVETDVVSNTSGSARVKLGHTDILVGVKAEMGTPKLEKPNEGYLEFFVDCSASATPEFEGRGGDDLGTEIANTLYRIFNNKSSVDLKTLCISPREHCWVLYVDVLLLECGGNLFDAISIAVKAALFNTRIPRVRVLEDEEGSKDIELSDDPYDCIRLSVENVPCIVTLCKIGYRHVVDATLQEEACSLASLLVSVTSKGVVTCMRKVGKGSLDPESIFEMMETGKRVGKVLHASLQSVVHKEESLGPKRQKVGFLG
# UniProt Q2TAA2, sequence (Q2TAA2 whole entry, looked up): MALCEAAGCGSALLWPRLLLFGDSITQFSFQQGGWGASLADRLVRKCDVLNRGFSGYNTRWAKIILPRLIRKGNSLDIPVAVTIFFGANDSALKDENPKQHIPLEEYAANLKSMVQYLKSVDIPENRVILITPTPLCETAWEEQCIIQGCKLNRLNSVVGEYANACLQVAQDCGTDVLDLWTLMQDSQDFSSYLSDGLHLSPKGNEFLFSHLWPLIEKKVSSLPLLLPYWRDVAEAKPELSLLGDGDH
# UniProt Q4VC44, sequence (Q4VC44 whole entry): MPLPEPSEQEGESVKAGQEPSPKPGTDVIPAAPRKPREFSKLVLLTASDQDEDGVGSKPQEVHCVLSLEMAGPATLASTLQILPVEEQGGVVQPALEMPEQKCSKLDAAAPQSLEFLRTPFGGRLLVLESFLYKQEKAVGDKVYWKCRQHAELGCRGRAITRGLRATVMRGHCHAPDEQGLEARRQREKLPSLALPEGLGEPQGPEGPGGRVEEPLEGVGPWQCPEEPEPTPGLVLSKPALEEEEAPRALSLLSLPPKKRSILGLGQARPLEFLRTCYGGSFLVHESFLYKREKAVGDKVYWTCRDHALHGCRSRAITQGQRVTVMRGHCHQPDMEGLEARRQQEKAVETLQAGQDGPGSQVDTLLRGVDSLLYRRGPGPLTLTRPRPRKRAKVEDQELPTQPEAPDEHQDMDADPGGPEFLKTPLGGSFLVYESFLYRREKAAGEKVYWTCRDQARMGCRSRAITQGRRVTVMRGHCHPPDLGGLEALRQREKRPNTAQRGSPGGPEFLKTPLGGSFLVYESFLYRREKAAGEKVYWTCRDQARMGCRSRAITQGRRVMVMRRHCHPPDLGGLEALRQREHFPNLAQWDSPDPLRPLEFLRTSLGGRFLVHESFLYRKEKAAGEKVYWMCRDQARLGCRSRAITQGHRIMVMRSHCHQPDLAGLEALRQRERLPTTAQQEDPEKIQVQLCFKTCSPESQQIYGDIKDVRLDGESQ
# UniProt Q06265, sequence (Q06265 whole entry): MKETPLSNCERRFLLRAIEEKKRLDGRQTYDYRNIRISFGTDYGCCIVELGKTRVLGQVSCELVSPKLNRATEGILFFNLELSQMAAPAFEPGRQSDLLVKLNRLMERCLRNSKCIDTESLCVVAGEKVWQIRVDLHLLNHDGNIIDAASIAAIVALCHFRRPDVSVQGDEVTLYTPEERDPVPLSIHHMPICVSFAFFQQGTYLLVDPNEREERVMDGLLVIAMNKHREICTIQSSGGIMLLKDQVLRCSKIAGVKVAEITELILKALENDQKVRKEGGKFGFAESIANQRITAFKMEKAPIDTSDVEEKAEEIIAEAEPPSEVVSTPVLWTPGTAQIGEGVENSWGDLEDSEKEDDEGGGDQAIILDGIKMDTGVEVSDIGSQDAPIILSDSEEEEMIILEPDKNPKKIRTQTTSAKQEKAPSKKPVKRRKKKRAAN
# UniProt Q06587, sequence (Q06587 whole entry, looked up): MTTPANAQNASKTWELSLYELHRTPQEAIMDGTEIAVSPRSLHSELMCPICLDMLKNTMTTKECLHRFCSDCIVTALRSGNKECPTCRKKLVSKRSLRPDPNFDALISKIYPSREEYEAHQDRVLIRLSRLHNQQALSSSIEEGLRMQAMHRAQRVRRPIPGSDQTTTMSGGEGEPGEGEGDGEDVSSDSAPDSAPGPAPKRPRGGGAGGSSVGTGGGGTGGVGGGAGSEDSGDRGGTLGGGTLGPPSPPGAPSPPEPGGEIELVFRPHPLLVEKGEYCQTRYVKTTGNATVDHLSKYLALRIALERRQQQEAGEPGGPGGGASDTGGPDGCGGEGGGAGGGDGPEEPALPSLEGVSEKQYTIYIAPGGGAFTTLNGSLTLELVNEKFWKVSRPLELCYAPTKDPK
# UniProt Q15005, sequence (Q15005 whole entry, looked up): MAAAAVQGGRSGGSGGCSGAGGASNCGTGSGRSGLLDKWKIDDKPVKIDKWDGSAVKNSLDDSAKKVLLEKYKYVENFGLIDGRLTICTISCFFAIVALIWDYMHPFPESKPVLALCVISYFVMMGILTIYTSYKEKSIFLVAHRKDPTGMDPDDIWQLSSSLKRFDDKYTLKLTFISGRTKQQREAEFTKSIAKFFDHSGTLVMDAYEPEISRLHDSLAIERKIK
row,Target,log2 ratio of iodoacetamide-alkyne labeling
1,NUBP1 C31 (UniProt P53384),0.626 (inactive)
2,FHL1 C10 (UniProt Q13642),-0.136 (inactive)
3,UniProt P84103_C6,0.422 (inactive)
4,TTLL12 C126 (UniProt Q14166),-0.117 (inactive)
5,COASY C144 (UniProt Q13057),1.16 (active)
6,FHL1 C191 (UniProt Q13642),-0.117 (inactive)
7,GABPB1 C331 (UniProt Q06547),0.198 (inactive)
8,EEA1 C1405 (UniProt Q15075),0.0817 (inactive)
9,RING1 C69 (UniProt Q06587),0.171 (inactive)
10,CNBP C6 (UniProt P62633),0.0447 (inactive)
11,OGDH C802 (UniProt Q02218),-0.0839 (inactive)
12,UniProt Q15365_C194,1.08 (active)
13,AKAP13 C683 (UniProt Q12802),0.255 (inactive)
14,RPS27A C144 (UniProt P62979),-0.175 (inactive)
15,ESPL1 C1369 (UniProt Q14674),0.218 (inactive)
16,EXOSC7 C85 (UniProt Q15024),-0.0747 (inactive)
17,EXOSC9 C9 (UniProt Q06265),0.307 (inactive)
18,IAH1 C9 (UniProt Q2TAA2),2.43 (active)

row,Target,log2 ratio of iodoacetamide-alkyne labeling
1,PPA1 C270 (UniProt Q15181),0.153 (inactive)
2,UniProt Q00341_C683,-0.0455 (inactive)
3,UniProt P62258_C97,-0.063 (inactive)
4,UniProt P60891_C165,-0.19 (inactive)
5,UniProt P62854_C77,0.434 (inactive)
6,UniProt P60842_C134,0.0481 (inactive)
7,COASY C140 (UniProt Q13057),1.16 (active)
8,KIF11 C450 (UniProt P52732),0.0207 (inactive)
9,ADAR C392 (UniProt P55265),0.693 (inactive)
10,FLYWCH1 C173 (UniProt Q4VC44),-0.0462 (inactive)
11,MTA1 C229 (UniProt Q13330),0.124 (inactive)
12,GEMIN4 C382 (UniProt P57678),0.0965 (inactive)
13,ACLY C20 (UniProt P53396),0.357 (inactive)
14,R3HDM1 C304 (UniProt Q15032),0.1 (inactive)
15,CBX2 C340 (UniProt Q14781),0.654 (inactive)
16,SPCS2 C26 (UniProt Q15005),1.62 (active)
17,GEN1 C668 (UniProt Q17RS7),0.0186 (inactive)
